The entries come from a sample that favours hits as a whole.
DUSP3 inh: VHR1 (DUSP3) phosphatase inhibition. P51452. recombinant VHR phosphatase, colorimetric substrate read-out. inhibition, % at 20 µM. actives 0.7% (n = 50,000). AID 1992; in the data active = inhibition above about 60%
Target sequence (P51452 whole entry, looked up): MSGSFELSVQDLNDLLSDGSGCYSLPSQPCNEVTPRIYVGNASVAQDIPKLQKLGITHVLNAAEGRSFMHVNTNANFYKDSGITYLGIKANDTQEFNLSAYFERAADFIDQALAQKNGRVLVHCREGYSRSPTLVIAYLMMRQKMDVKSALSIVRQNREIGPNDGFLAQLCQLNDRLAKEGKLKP
Active calls of the source: *.

SMILES	DUSP3 inh
O=C(O)c1cccc2c1NC(c1cccc3ccccc13)C1CC=CC21 (stereo not given)	23
Cc1c(Cl)cccc1N=C1NC(=O)/C(=C/c2ccc(-c3ccccc3C(=O)O)o2)S1	86*
CCOc1ccccc1NC(=O)c1c(NC(=O)c2cccc(F)c2)sc2c1CCC(C)C2 (stereo not given)	116*
CCCOc1ccccc1/C=C1\N=C(c2ccccc2)OC1=O	-18
CCOc1ccc(C2Nc3ccccc3NC3=C2C(=O)CC(c2ccc(OC)cc2)C3)cc1 (stereo not given)	-5
CC1=CC(=NS(=O)(=O)c2ccc(C)cc2)C=C(C)C1=O	25
COc1ccc(C2CC(=O)C3=C(C2)Nc2ccccc2NC3c2ccc(F)c(Br)c2)cc1 (stereo not given)	116*
CC1CN(C)C(C)CC1OC(=O)c1ccccc1Cl (stereo not given)	-10
CC1=C(C)CC2C(=O)N(c3ccc(-c4ccc([N+](=O)[O-])cc4)cc3)C(=O)C2C1 (stereo not given)	-16
CCOC(=O)c1cc(-c2ccc(O)cc2)nc2ccccc12	-5
CCc1ccc(C(=O)CC2(O)C(=O)Nc3ccc(Br)cc32)cc1 (stereo not given)	13
O=C(c1cc2ccccc2oc1=O)N1CCN(c2ccc([N+](=O)[O-])cc2)CC1	2
CCOc1cc(C2Nc3ccccc3NC3=C2C(=O)CC(c2ccccc2)C3)cc(Br)c1O (stereo not given)	99*
Nc1sc(=S)nc2sc3c(c12)CCN(Cc1ccccc1)C3	72*
CC(=O)Nc1nnc(-c2ccccc2)o1	-1
CN1C(c2ccccc2)CC(=NO)CC1c1ccccc1 (stereo not given)	-41
Cc1ccc(S(=O)(=O)N2CCN(C(=O)c3cccc(F)c3)CC2)cc1	101*
COc1cccc(/C=C2/SC(N)=NC2=O)c1O	-25
COc1cc(Br)c(/C=C2\C(=O)NC(=S)N(c3ccccc3)C2=O)cc1OC	0
O=C(N/N=C/c1ccc(Cl)c([N+](=O)[O-])c1)c1ccccn1	-2
C=CCN1C(=O)/C(=C\c2cccn2-c2ccc([N+](=O)[O-])cc2)C(=O)NC1=S	80*
CC1=CC(=O)C=C/C1=N\S(=O)(=O)c1ccc(C)cc1	28
CC1(C)CC(=O)C(C2(O)C(=O)Nc3ccc(Br)cc32)CO1 (stereo not given)	-11
CCC(C)c1ccc(OCCOc2c(Cl)cc(/C=N/n3cnnc3)cc2OC)cc1 (stereo not given)	-2
Cc1cc(C)c(S(=O)(=O)Nc2c(C)cccc2C)c(C)c1	-45
SMILES	DUSP3 inh
C/C(CC(=O)NC12CC3CC(CC(C3)C1)C2)=N\NC(=O)c1ccc(-c2ccccc2)cc1	-24
Cc1ccc(S(=O)(=O)N2CCN(C(=O)COc3ccc(Cl)cc3)CC2)cc1	87*
CCC(C)(C#CCN1CCCC1)OC(C)=O (stereo not given)	-36
Cc1cc(=O)oc2cc(OCC(=O)c3ccc(Cl)cc3)c(Cl)cc12	5
CC(C)c1ccc(N2C(=O)NC(=O)/C(=C/c3ccc(O)c(Br)c3)C2=O)cc1	13
COc1ccc(/C(N)=N/OC(=O)c2cccc([N+](=O)[O-])c2C)cc1	-9
O=C1C2C(C(=O)N1c1cccc(Cl)c1)N1CCCN1C2c1ccccc1 (stereo not given)	-7
Nc1nc(SCc2ccc(Cl)cc2)nc2sc3c(c12)CCN(Cc1ccccc1)C3	4
COc1ccc(C2=CC(c3cccs3)C=C(c3ccc(OC)cc3)O2)cc1	60*
O=C1NC(=S)N(c2cccc(Br)c2)C(=O)/C1=C/C=C/c1ccccc1	69*
Cc1ccc(/C=C2\C(=O)NC(=O)N(c3ccc(Cl)cc3)C2=O)cc1[N+](=O)[O-]	-3
Cc1ccc(N(CC(=O)Nc2ccccc2F)S(=O)(=O)c2ccccc2)c(C)c1	-23
O=C(Cn1cc(/C=C2\NC(=O)NC2=O)c2ccccc21)Nc1ccccc1	-15
COC(=O)C1C2C(=O)N(c3ccccc3)C(=O)C12c1ccc(Cl)cc1 (stereo not given)	-2
C=CCN1C(=O)/C(=C\c2ccc(-c3ccc([N+](=O)[O-])cc3Cl)o2)C(=O)NC1=S	18
CCOc1ccccc1NC(=O)c1c(NC(=O)Cc2ccccc2)sc2c1CCCCC2	-23
CC1CN(Cc2ccccn2)CCC1=O (stereo not given)	111*
CCOC(=O)C1NN=C(C(=O)c2ccc(OC)cc2)C1c1ccccc1Cl (stereo not given)	0
Fc1ccccc1COc1ccccc1/C=N/n1cnnc1	-7
CC1CCN(c2ccc(C=C3C(=O)c4ccccc4C3=O)cc2[N+](=O)[O-])CC1	-34
CCOc1cccc(/C=C2/SC(=S)NC2=O)c1O	-1
CCOC(=O)C1=NNC2C(=O)N(c3ccc(Cl)cc3Cl)C(=O)C12 (stereo not given)	116*
CSc1ccc(Cl)c(C(=O)NCC(C)c2ccccc2)c1 (stereo not given)	-10
COC(=O)c1c(N)sc2c1CCCC2	19
CCOc1ccc(N2C(=O)NC(=O)/C(=C\c3ccc(OCC)c(Cl)c3)C2=O)cc1	-9
SMILES	DUSP3 inh
NC(=O)C(=O)Nc1cccc2ccccc12	0
O=C(NC(NC(=S)Nc1ccccc1I)C(Cl)(Cl)Cl)c1ccccc1F (stereo not given)	26
CCOC(=O)C1=NNC2C(=O)N(c3cc(OC)ccc3OC)C(=O)C12 (stereo not given)	-3
O=Cc1cccc(OCc2ccc(Cl)cc2Cl)c1	-22
O=C1C(Cl)=C/C(=N\S(=O)(=O)c2ccc(Cl)cc2)C(Cl)=C1Cl	96*
O=C(O)c1cccc2c1NC(c1cccc(Cl)c1Cl)C1CC=CC21 (stereo not given)	-5
Nc1nnc(COc2ccc(Cl)cc2)s1	-6
Cc1ccnc(NC(=O)COc2ccc(Cl)c(C)c2)c1	-6
C=CCN1C(=O)NC(=O)C(=Cc2cccn2C)C1=O	-6
Cc1cc(=O)oc2cc(OCc3ccc(F)cc3)c(Cl)cc12	-2
Cc1cc2[nH]c(=O)cc(-c3ccccc3)n2n1	-13
Oc1c(Br)cc(Br)cc1C=Nc1ccc(Br)c2cccnc12	-23
CCOc1ccccc1N1CCN(C(=O)c2cccc([N+](=O)[O-])c2)CC1	-17
O=C(O)CC(Cc1ccc(Br)cc1)C(=O)O (stereo not given)	-11
CC(=O)Nc1ccccc1NC(=O)Cc1cccs1	3
CSc1ccc(C2NC(=O)c3ccccc3N2)cc1 (stereo not given)	14
O=C(Nc1ccccc1)N1CCN(Cc2ccc3c(c2)OCO3)CC1	101*
O=C(Nc1ccccc1I)c1ccccc1C(F)(F)F	0
O=C1NC(=S)N/C1=C\c1ccc(-c2cc([N+](=O)[O-])ccc2Br)o1	-14
CCNC(=O)CN(c1ccc(OC)cc1)S(=O)(=O)c1ccc(C)cc1	-12
O=C(Nc1ccc(-c2nc3ccccc3s2)c(O)c1)c1cc2ccccc2oc1=O	-1
O=C(Nc1ccccc1C(F)(F)F)c1cccc(OCc2ccccc2)c1	114*
CCOC(=O)C1=NNC(C(=O)c2ccc(Cl)cc2)C1c1ccc(OC)cc1 (stereo not given)	115*
O=C(COc1ccc2ccccc2c1)Nc1ccc(Cl)c(Cl)c1	20
COc1ccc(N2CN=C3SC(CO)(CO)C(=O)N3C2)cc1	-22
N#C/C(=C\c1ccc(-c2cccc(C(F)(F)F)c2)o1)C(N)=O	-8
COc1ccccc1NC(=O)C(=O)NCC(C)C	-14
Cc1cc(=O)[nH]c(SCCOc2ccc(C)c(C)c2)n1	2
O=C(CCN1C(=O)c2ccccc2C1=O)NCC1CCCO1 (stereo not given)	-9
Cc1ccc(N2NC(=O)/C(=C/c3ccc(C)c([N+](=O)[O-])c3)C2=O)cc1Cl	-13

Bioassay records as filed in PubChem BioAssay.
